# Data taken from paper PMC11006913.
# Residue numbers refer to the chain shown, from its start.
# Key:
# Experiment in all cases: PBM; 200 nM protein, PBS
# Details in all cases: dsDNA, one strand shown
# PAX4 [1] = target: T1, PAX4 (Homo sapiens, UniProt O43316 9-242, R200K)
# T1 sequence: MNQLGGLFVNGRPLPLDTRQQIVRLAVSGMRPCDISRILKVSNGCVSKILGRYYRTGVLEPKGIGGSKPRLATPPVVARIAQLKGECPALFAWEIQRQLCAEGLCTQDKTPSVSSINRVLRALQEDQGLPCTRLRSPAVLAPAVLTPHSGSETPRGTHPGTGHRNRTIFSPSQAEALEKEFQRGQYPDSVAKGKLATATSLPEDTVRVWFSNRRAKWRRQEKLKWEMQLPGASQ
# PAX4 [2] = target: T2, PAX4 (Homo sapiens, UniProt O43316 9-242)
# T2 sequence: T1 sequence with K192R
# PAX4 [3] = target: T3, PAX4 (Homo sapiens, UniProt O43316 9-242, R200Q)
# T3 sequence: T1 sequence with K192Q
# PAX4 [4] = target: T4, PAX4 (Homo sapiens, UniProt O43316 9-242, F177V)
# T4 sequence: T1 sequence with F169V, K192R
# PAX4 [5] = target: T5, PAX4 (Homo sapiens, UniProt O43316 9-242, F177Y)
# T5 sequence: T1 sequence with F169Y, K192R
# PAX4 [6] = target: T6, PAX4 (Homo sapiens, UniProt O43316 9-242, R227W)
# T6 sequence: T1 sequence with K192R, R219W
# CRX = CRX (Homo sapiens, UniProt O43186 26-111, R41L)
# ALX4 = ALX4 (Homo sapiens, UniProt Q9H161 200-286, Q225E)
# HESX1 [7] = target: HESX1 (Homo sapiens, UniProt Q9UBX0 95-180, R109Q)
# HESX1 [8] = target: HESX1 (Homo sapiens, UniProt Q9UBX0 95-180)
# NKX2-6 = target: T7, NKX2-6 (Homo sapiens, UniProt A6NCS4 118-204, R150C)
# T7 sequence: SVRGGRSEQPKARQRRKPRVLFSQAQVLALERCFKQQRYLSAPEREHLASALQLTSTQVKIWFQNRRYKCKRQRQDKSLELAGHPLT
# HESX1 [9] = target: HESX1 (Homo sapiens, UniProt Q9UBX0 95-180, F115L)
# NKX3-2 [10] = target: NKX3-2 (Homo sapiens, UniProt P78367 192-278, P234S)
# NKX3-2 [11] = target: NKX3-2 (Homo sapiens, UniProt P78367 192-278)
# HOXB6 = HOXB6 (Homo sapiens, UniProt P17509 132-218)
# PRRX1 [12] = target: PRRX1 (Homo sapiens, UniProt P54821 80-166, F113S)
# PRRX1 [13] = target: PRRX1 (Homo sapiens, UniProt P54821 80-166)
# Sequence of PRRX1 (Homo sapiens, UniProt P54821 80-166) (P54821 80-166): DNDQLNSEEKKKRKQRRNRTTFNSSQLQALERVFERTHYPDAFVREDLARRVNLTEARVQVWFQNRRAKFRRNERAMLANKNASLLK
# Sequence of PRRX1 (Homo sapiens, UniProt P54821 80-166, F113S) (P54821 80-166 F113S): as the sequence (P54821 80-166) above, with F34S counted along it
# Sequence of HESX1 (Homo sapiens, UniProt Q9UBX0 95-180, F115L) (Q9UBX0 95-180 F115L): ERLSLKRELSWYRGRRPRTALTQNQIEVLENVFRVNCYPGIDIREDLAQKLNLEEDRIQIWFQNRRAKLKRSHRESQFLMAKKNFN
# Sequence of CRX (O43186 26-111 R41L): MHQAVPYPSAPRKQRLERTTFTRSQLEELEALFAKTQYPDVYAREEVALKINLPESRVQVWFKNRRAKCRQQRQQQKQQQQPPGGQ
# Sequence of HOXB6 (P17509 132-218): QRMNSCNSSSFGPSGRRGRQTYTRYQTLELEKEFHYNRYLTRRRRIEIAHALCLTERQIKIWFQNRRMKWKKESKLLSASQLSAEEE
# Sequence of HESX1 (Homo sapiens, UniProt Q9UBX0 95-180, R109Q) (Q9UBX0 95-180 R109Q): as the sequence (Q9UBX0 95-180 F115L) above, with R15Q, L21F counted along it
# Sequence of NKX3-2 (Homo sapiens, UniProt P78367 192-278) (P78367 192-278): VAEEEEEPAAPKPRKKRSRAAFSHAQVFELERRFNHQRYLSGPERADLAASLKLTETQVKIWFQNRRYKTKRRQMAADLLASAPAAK
# Sequence of HESX1 (Homo sapiens, UniProt Q9UBX0 95-180) (Q9UBX0 95-180): as the sequence (Q9UBX0 95-180 F115L) above, with L21F counted along it
# Sequence of ALX4 (Q9H161 200-286 Q225E): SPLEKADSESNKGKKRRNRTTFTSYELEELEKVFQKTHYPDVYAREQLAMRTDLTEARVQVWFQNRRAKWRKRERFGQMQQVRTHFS
# Sequence of NKX3-2 (Homo sapiens, UniProt P78367 192-278, P234S) (P78367 192-278 P234S): as the sequence (P78367 192-278) above, with P43S counted along it
sequence,measurement,setting,value
CGTATTAG,binding signal,PAX4 [1],"11.8 upbm affinity estimate (log intensity, higher = more binding, comparable within an allelic series)"
same,binding signal,PAX4 [2],"12.3 upbm affinity estimate (log intensity, higher = more binding, comparable within an allelic series)"
same,binding signal,PAX4 [3],"11.4 upbm affinity estimate (log intensity, higher = more binding, comparable within an allelic series)"
same,binding signal,PAX4 [4],"10.6 upbm affinity estimate (log intensity, higher = more binding, comparable within an allelic series)"
same,binding signal,PAX4 [5],"11.1 upbm affinity estimate (log intensity, higher = more binding, comparable within an allelic series)"
same,binding signal,PAX4 [6],"11.1 upbm affinity estimate (log intensity, higher = more binding, comparable within an allelic series)"
same,binding signal,CRX,"10.6 upbm affinity estimate (log intensity, higher = more binding, comparable within an allelic series)"
AATTAAAC,binding signal,ALX4,"12.8 upbm affinity estimate (log intensity, higher = more binding, comparable within an allelic series)"
same,binding signal,PAX4 [3],"11.8 upbm affinity estimate (log intensity, higher = more binding, comparable within an allelic series)"
same,binding signal,HESX1 [7],"8.69 upbm affinity estimate (log intensity, higher = more binding, comparable within an allelic series)"
CGTAAGTA,binding signal,HESX1 [8],"7.17 upbm affinity estimate (log intensity, higher = more binding, comparable within an allelic series)"
GTCCCCCA,binding signal,NKX2-6,"9.42 upbm affinity estimate (log intensity, higher = more binding, comparable within an allelic series)"
CACGTGGC,binding signal,NKX2-6,"9.61 upbm affinity estimate (log intensity, higher = more binding, comparable within an allelic series)"
AATTATTG,binding signal,HESX1 [7],"8.57 upbm affinity estimate (log intensity, higher = more binding, comparable within an allelic series)"
same,binding signal,HESX1 [9],"8.02 upbm affinity estimate (log intensity, higher = more binding, comparable within an allelic series)"
AAATAATT,binding signal,HESX1 [9],"7.74 upbm affinity estimate (log intensity, higher = more binding, comparable within an allelic series)"
AATTATAG,binding signal,PAX4 [6],"10.9 upbm affinity estimate (log intensity, higher = more binding, comparable within an allelic series)"
GCTCGGCC,binding signal,NKX3-2 [10],"10.3 upbm affinity estimate (log intensity, higher = more binding, comparable within an allelic series)"
same,binding signal,NKX3-2 [11],"10.3 upbm affinity estimate (log intensity, higher = more binding, comparable within an allelic series)"
CTATAATC,binding signal,CRX,"12.5 upbm affinity estimate (log intensity, higher = more binding, comparable within an allelic series)"
GCCGGACC,binding signal,HOXB6,"8.93 upbm affinity estimate (log intensity, higher = more binding, comparable within an allelic series)"
GTCCCCAC,binding signal,HOXB6,"9.13 upbm affinity estimate (log intensity, higher = more binding, comparable within an allelic series)"
TCGTAACA,binding signal,PRRX1 [12],"10.2 upbm affinity estimate (log intensity, higher = more binding, comparable within an allelic series)"
same,binding signal,PRRX1 [13],"11.3 upbm affinity estimate (log intensity, higher = more binding, comparable within an allelic series)"
TAAACTCA,binding signal,PRRX1 [12],"10.1 upbm affinity estimate (log intensity, higher = more binding, comparable within an allelic series)"
same,binding signal,PRRX1 [13],"11.1 upbm affinity estimate (log intensity, higher = more binding, comparable within an allelic series)"
CCCCAATA,binding signal,PRRX1 [12],"9.73 upbm affinity estimate (log intensity, higher = more binding, comparable within an allelic series)"
same,binding signal,PRRX1 [13],"11 upbm affinity estimate (log intensity, higher = more binding, comparable within an allelic series)"
CCGGGGTC,binding signal,PRRX1 [12],"9.27 upbm affinity estimate (log intensity, higher = more binding, comparable within an allelic series)"
same,binding signal,PRRX1 [13],"9.54 upbm affinity estimate (log intensity, higher = more binding, comparable within an allelic series)"
CCAGGGAG,binding signal,PRRX1 [12],"9.19 upbm affinity estimate (log intensity, higher = more binding, comparable within an allelic series)"
same,binding signal,PRRX1 [13],"8.8 upbm affinity estimate (log intensity, higher = more binding, comparable within an allelic series)"
GCTCCAGA,binding signal,PRRX1 [12],"9.35 upbm affinity estimate (log intensity, higher = more binding, comparable within an allelic series)"
same,binding signal,PRRX1 [13],"9.02 upbm affinity estimate (log intensity, higher = more binding, comparable within an allelic series)"
ACCGTGCG,binding signal,PRRX1 [12],"9.48 upbm affinity estimate (log intensity, higher = more binding, comparable within an allelic series)"
same,binding signal,PRRX1 [13],"9.43 upbm affinity estimate (log intensity, higher = more binding, comparable within an allelic series)"
AATCATCC,binding signal,PRRX1 [12],"10.3 upbm affinity estimate (log intensity, higher = more binding, comparable within an allelic series)"
same,binding signal,PRRX1 [13],"12.1 upbm affinity estimate (log intensity, higher = more binding, comparable within an allelic series)"
AGATATTA,binding signal,PRRX1 [12],"10.4 upbm affinity estimate (log intensity, higher = more binding, comparable within an allelic series)"
same,binding signal,PRRX1 [13],"12.2 upbm affinity estimate (log intensity, higher = more binding, comparable within an allelic series)"
CTTCATTA,binding signal,PRRX1 [12],"10.5 upbm affinity estimate (log intensity, higher = more binding, comparable within an allelic series)"
same,binding signal,PRRX1 [13],"12.8 upbm affinity estimate (log intensity, higher = more binding, comparable within an allelic series)"
GCAAGGCC,binding signal,PRRX1 [12],"9.45 upbm affinity estimate (log intensity, higher = more binding, comparable within an allelic series)"
same,binding signal,PRRX1 [13],"9.29 upbm affinity estimate (log intensity, higher = more binding, comparable within an allelic series)"
CGGAGCGC,binding signal,PRRX1 [12],"9.18 upbm affinity estimate (log intensity, higher = more binding, comparable within an allelic series)"
same,binding signal,PRRX1 [13],"9.3 upbm affinity estimate (log intensity, higher = more binding, comparable within an allelic series)"
GCTCTTCC,binding signal,PRRX1 [12],"9.47 upbm affinity estimate (log intensity, higher = more binding, comparable within an allelic series)"
same,binding signal,PRRX1 [13],"9.1 upbm affinity estimate (log intensity, higher = more binding, comparable within an allelic series)"
CCATGACG,binding signal,PRRX1 [12],"9.32 upbm affinity estimate (log intensity, higher = more binding, comparable within an allelic series)"
same,binding signal,PRRX1 [13],"9.37 upbm affinity estimate (log intensity, higher = more binding, comparable within an allelic series)"
AATATTAG,binding signal,PRRX1 [12],"10.5 upbm affinity estimate (log intensity, higher = more binding, comparable within an allelic series)"
same,binding signal,PRRX1 [13],"12.4 upbm affinity estimate (log intensity, higher = more binding, comparable within an allelic series)"
CCAAGCTC,binding signal,PRRX1 [12],"9.29 upbm affinity estimate (log intensity, higher = more binding, comparable within an allelic series)"
same,binding signal,PRRX1 [13],"9.43 upbm affinity estimate (log intensity, higher = more binding, comparable within an allelic series)"
CATCGGAC,binding signal,PRRX1 [12],"9.34 upbm affinity estimate (log intensity, higher = more binding, comparable within an allelic series)"
same,binding signal,PRRX1 [13],"9.14 upbm affinity estimate (log intensity, higher = more binding, comparable within an allelic series)"
CCAAGACG,binding signal,PRRX1 [12],"9.45 upbm affinity estimate (log intensity, higher = more binding, comparable within an allelic series)"
same,binding signal,PRRX1 [13],"9.18 upbm affinity estimate (log intensity, higher = more binding, comparable within an allelic series)"
CTAGACCC,binding signal,PRRX1 [12],"9.44 upbm affinity estimate (log intensity, higher = more binding, comparable within an allelic series)"
same,binding signal,PRRX1 [13],"9.31 upbm affinity estimate (log intensity, higher = more binding, comparable within an allelic series)"
AATCATGT,binding signal,PRRX1 [12],"10.4 upbm affinity estimate (log intensity, higher = more binding, comparable within an allelic series)"
same,binding signal,PRRX1 [13],"12.2 upbm affinity estimate (log intensity, higher = more binding, comparable within an allelic series)"
CAATTCCC,binding signal,PRRX1 [12],"9.81 upbm affinity estimate (log intensity, higher = more binding, comparable within an allelic series)"
same,binding signal,PRRX1 [13],"11.3 upbm affinity estimate (log intensity, higher = more binding, comparable within an allelic series)"
